High-throughput results deposited in PubChem BioAssay by National Center for Advancing Translational Sciences (NCATS).
In the library only some 10% were active in any assay of this set; here they are far more common.
hNpr1 antagonist: antagonists of human natriuretic peptide receptor Npr1; Potency, µM (doses to about 46.3 µM), without a hit: top-dose activity change, negative = inhibition, hits mostly inhibitors; HEK293 hNpr1 GloSensor cGMP, ANP-stimulated luminescence; P16066; AID 1347048; 76,000 tested, 1.6% active; calls by dose curve; note: nearly all actives have a fitted effect of over 60% in size
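HEK293 cells stably expressing human Npr1 and cGMP GloSensor pGS-40F, loaded 2 h with 2% GloSensor reagent, given compound 30 min at room temperature. Luminescence read before and 20 min after 0.1 nM hNppA.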
NIH3T3 tox: kills NIH 3T3 cells. NIH 3T3 viability, CellTiter-Glo ATP luminescence, 48-72 h. 94,000 tested, 4.3% active. Potency, µM (doses to about 96.7 µM), for inactives: at the highest dose activity change, negative = cytotoxicity, usual class: inhibitors; note: nearly all actives have a fitted effect of over 55% in size
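Cytotoxicity was measured by CellTiter-Glo ATP luminescence after 48 or 72 h compound exposure at 37 °C. Mouse NIH 3T3 fibroblasts were seeded at 400 cells/well and dosed by 23 nL pin transfer.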
GPT2 inh: blocks human glutamate pyruvate transaminase 2. Recombinant GPT2, coupled pyruvate oxidase/HRP Amplex Red fluorescence. AID 1671188. Potency, µM (series often up to 57.7 µM), for inactives: at the highest dose activity change, negative = inhibition, most hits filed as inhibitors. 100,000 tested, 0.25% active. Q8TD30; note: nearly all actives have a fitted effect of over 60% in size
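Fluorescence of coupled pyruvate oxidase/HRP/Amplex Red system (50uM Amplex, 30 min, dark) reports pyruvate formed by GPT2. Enzyme reaction: 10ng/uL GPT2, 2mM L-alanine, 250uM a-KG, 30 min room temperature, pH 7.5; 50uM AOA control.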
HEK cytotox: cytotoxic compounds in HEK 293 cells | AID 1345083 | 94,000 tested, 6.6% active | Potency, µM (series often up to 115 µM), for inactives: at the top dose activity change, negative = cytotoxicity, hits mostly inhibitors | HEK 293 viability, ATP luminescence (CellTiter-Glo), 48-72 h; note: nearly all actives have a fitted effect of over 60% in size
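Viability of HEK 293 cells, plated at 250 cells/well, was judged by cellular ATP after compound treatment for 48 or 72 hr. Luminescence was imaged 10 min after CellTiter-Glo addition at room temperature.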
Luciferase inh: blocks purified firefly luciferase enzyme activity | P08659 | purified P. pyralis luciferase, luminescence, biochemical | Potency, µM (doses to about 115 µM), actives largely listed as inhibitors | 76,000 tested, 2.5% active; note: nearly all actives have a fitted effect of over 65% in size
Target sequence (P08659 whole entry, looked up): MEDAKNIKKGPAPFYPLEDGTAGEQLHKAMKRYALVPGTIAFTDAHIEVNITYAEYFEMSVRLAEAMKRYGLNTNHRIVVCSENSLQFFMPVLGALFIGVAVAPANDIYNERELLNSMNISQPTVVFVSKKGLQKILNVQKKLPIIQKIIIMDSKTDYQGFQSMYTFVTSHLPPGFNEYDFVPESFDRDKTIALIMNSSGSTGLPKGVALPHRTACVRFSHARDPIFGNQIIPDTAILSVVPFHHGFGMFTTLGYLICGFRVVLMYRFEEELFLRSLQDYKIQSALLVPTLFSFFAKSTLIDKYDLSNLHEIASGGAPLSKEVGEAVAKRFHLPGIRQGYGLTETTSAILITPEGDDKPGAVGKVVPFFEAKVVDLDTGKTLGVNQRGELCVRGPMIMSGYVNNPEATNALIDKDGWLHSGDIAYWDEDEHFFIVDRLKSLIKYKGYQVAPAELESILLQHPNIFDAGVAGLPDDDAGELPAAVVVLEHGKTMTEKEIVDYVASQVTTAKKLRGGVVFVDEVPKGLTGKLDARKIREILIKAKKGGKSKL
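Cell-free enzyme assay, 10nM P. pyralis luciferase, luciferin and ATP each at 10uM. Inhibition profiled over a 6-point titration, read as luminescence.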
Starred values were filed as active, the others as inactive; i = inactive; ? = inconclusive; . = no result shown; [ ] = dose if it differs, or a comment. Unless noted, calls come from the whole dose curve; as a rule, active = well fitted curve in the direction sought with a large enough effect; inconclusive = small, poorly fitted or top-dose-only effect, or another doubt; inactive = no such curve, though single readings can be large; an effect the other way counts as inactive or inconclusive. % is set by controls: 0 for no effect and ±100 for the full control effect; potency is the fitted concentration of half-maximal effect.

SMILES	hNpr1 antagonist	NIH3T3 tox	GPT2 inh	HEK cytotox	Luciferase inh
CC(=O)NC1(C)CCN(Cc2ccc(-c3cccc(F)c3)cc2)C1 (stereo not drawn)	-15%[70.6 µM]	89µM*	4%[88.5 µM]	?	i
O=C(Nc1ccccc1)c1cc2n(n1)CC(c1ccc3c(c1)OCO3)OC2 (stereo not drawn)	?	?	i	?	?
COc1cc(=O)n2c(c1C(=O)Nc1ccc(N(C)C)cc1)CCCC2	-5%	-30%	-5%	?	35µM*
O=C(Nc1ccccc1)N1CCC(CCc2nc(C3CCOCC3)no2)CC1	.	?	0%	40µM*	.
COc1ccccc1N1CCN(C(=O)C[C@@H]2CCNC[C@@H]2Cc2cc(-c3ccc(C(C)(C)C)cc3)on2)CC1	-1%	?	-18%	?	i
O[C@@H]1C[C@@H](c2nc(-c3ccc4c(c3)OCO4)no2)N(Cc2ccccn2)C1	-1%[70.6 µM]	-17%[174 µM]	-18%[88.5 µM]	?	45µM*
CCC(C)C(=O)N1CCc2[nH]nc(C(=O)NCCCc3ccccc3)c2C1 (stereo not drawn)	0%	?	i	11µM*	i
CC(=O)N1Cc2ccccc2CC2(CCN(Cc3ccncc3)C2)C1 (stereo not drawn)	.	-10%	i	-16%	.
COc1ccc(-c2cc(N3CCC(NC(=O)c4ccc(F)cc4F)CC3)n[nH]2)cc1	-3%	?	-15%	?	i
COc1ccc(C2Cn3nnc(-c4nc(-c5ccccc5F)no4)c3CO2)cc1 (stereo not drawn)	?	i	i	-8%	i
COc1cccc(-c2ccccc2NC(=O)C2CCN(Cc3ccc(F)cc3)CC2)c1	-26%	22µM*	4%	32µM*	i
C=CCOc1c(OC)ccc2c1CN(CC)C(=O)CCN2CC(O)COc1ccc(OC)cc1 (stereo not drawn)	.	?	.	40µM*	.
COc1ccccc1NC(=O)O[C@H]1COCCN(c2nc3ccccc3s2)C1	-8%[70.6 µM]	?	i	?	i
COc1ccc2[nH]c3c(c2c1)CCNC31CCN(C(=O)c2ccc(C)nc2)CC1	1%	-11%	i	79µM*	i
O=C1CC2(CCN(S(=O)(=O)c3cccs3)CC2)Oc2cc(Cl)ccc21	1%	?	-3%	?	i
COc1ccc(CN2CCOc3nc(-c4cc(F)cc(F)c4)ncc3C2=O)cc1	-24%[70.6 µM]	?	-8%[88.5 µM]	?	i
CCC(=O)Nc1cccc(C2OC(=O)N(Cc3ccc(C)cc3)C2C(=O)Nc2ccc(F)cc2)c1 (stereo not drawn)	-7%	?	?	?	?
Cc1cccc(NC(=O)c2ccc3c(c2)N(C)C2CCCCN2C3=O)c1 (stereo not drawn)	-1%	?	1%	?	28µM*
O=C(c1ccc(Cl)cc1)N1CCN(c2nccc(Nc3ccccc3F)n2)CC1	.	?	3%	?	.
COc1ccc(Cn2cc(-c3ccc(F)c(C(N)=O)c3)cn2)cc1	-1%	?	-10%	?	i
COc1ccc(NC(=O)C2=NO[C@@H]3CN(c4cccnc4)C[C@H]23)cc1	?	?	i	?	35µM*
CN1CCC(NC(=O)C(C)(C)Oc2nn(Cc3cccc(Cl)c3)c3ccccc23)CC1	-26%[70.6 µM]	32µM*	2%[88.5 µM]	40µM*	i
CCOC(=O)C1CCCN(C(=O)c2nc3sccn3c2-c2ccncc2)C1 (stereo not drawn)	.	-13%	i	-5%	.
CCCn1c(C)cnc1CC1CCN(C(=O)c2ccc(OC)cc2OC)CC1	-2%	-4%	i	?	i
C#CCNC(=O)c1nc(-c2ccc(Cl)cc2)c2ccccn12	-1%[70.6 µM]	?	i	?	45µM*
SMILES	hNpr1 antagonist	NIH3T3 tox	GPT2 inh	HEK cytotox	Luciferase inh
CCCCCC(=O)N1CCC(=O)N(C)C[C@H]2COc3ccc(C)cc3[C@H]21	.	?	.	-23%	.
Cc1ccc(NC(=O)COc2ccc(-c3nnc4n3CCCC4)cc2)cc1F	-7%	?	3%	-7%	i
C1=C(c2cc(-c3ccncc3)cn3cncc23)CCOC1	4%[70.6 µM]	25µM*	3%[88.5 µM]	100µM*	i
COc1ccc(CNC(=O)C[C@@H]2CCNC[C@@H]2Cc2cc(-c3ccc(C(C)(C)C)cc3)on2)cc1	2%	25µM*	-6%	?	i
O=C(Nc1nccs1)[C@@H]1C[C@H](c2ccc(F)cc2)N(Cc2ccccc2Cl)C1	-3%[70.6 µM]	32µM*	-23%[88.5 µM]	?	i
COc1ccc(Cl)cc1C(=O)N1CCN(c2cc(-c3cccs3)[nH]n2)CC1	?	?	i	?	i
COc1cccc(CN2Cc3nc(N(C)c4ccccc4)ccc3OCC2=O)c1	?	?	-8%[88.5 µM]	89µM*	?
CN1CCN(c2ccc(-c3noc([C@@H]4CCCN4CCCc4ccccc4)n3)cn2)CC1	4%[70.6 µM]	40µM*	-4%[88.5 µM]	?	i
Cc1nn(CCC#N)c(C)c1[C@@H]1C=C[C@@H](NC(=O)Nc2ccccc2)C1	3%[70.6 µM]	?	i	-3%[172 µM]	?
Cc1ccc(C(=O)N2CCN(c3cc(-c4ccccc4)[nH]n3)CC2)cc1F	-18%	?	i	?	i
O=C(COc1ccccc1)N1CCC(n2cc(-c3nc(-c4ccccc4)no3)nn2)CC1	0%	13µM*	i	?	i
COc1ccccc1CNC(=O)C1CCN(C(=O)c2ccc(-c3cncnc3)cc2)CC1	.	?	-25%	?	.
COc1ccc(C(=O)Nc2ccc([C@H]3OCC(=O)N(C)[C@@H]3CO)cc2)cc1	1%[70.6 µM]	-19%[138 µM]	-6%[88.5 µM]	-16%[172 µM]	71µM*
CN1CCC(NC(=O)c2nc3nc(-c4ccccc4)c(-c4cccc(O)c4)cc3n2C)CC1	-6%	11µM*	1%	35µM*	i
Cc1ccsc1CN1CCC(Oc2cc(Cl)ccc2C(=O)N2CCCCC2)CC1	1%	?	5%	45µM*	i
O=C(NC1CCN(c2ccc3nnc(C4CC4)n3n2)C1)c1cccc(Cl)c1 (stereo not drawn)	.	-13%	.	2%	.
